AC50 and outcome data for 21 compounds are collected here from PubChem BioAssay (EPA / NIEHS).

Inconclusive results are not listed. The source made the active and inactive calls. How the source made its calls, unless noted: active means hit-call score of the fitted dose curve at least 0.9, where 1 is the maximum; inactive means score below 0.9.

The test system of the first experiment is Thyroperoxidase (TPO), gene 54314. Kind of experiment: CCTE_Simmons_AUR_rTPO: CCTE's Amplex UltraRed Assay for Thyroperoxidase (TPO) Inhibition, Simmons Lab (AID 2283662; active means hit-call score of the fitted dose curve at least 0.9, where 1 is the maximum;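 on AC50: potency for loss of signal meaning inhibition of peroxidase activity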). The procedure, abridged:
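Cell-free peroxidase activity assay using rat thyroid gland microsomes with excess H2O2 (300 uM) and 25 uM Amplex UltraRed. Compounds tested from 5 nM to 87.5 uM; fluorescence measured after 30 min at 37C, analysed relative to DMSO baseline.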
Usually AC50 stands for the concentration giving half of the maximal activity seen. As to `CCCCCCc1ccc(N)cc1`, the AC50 is 0.0476 µM (active).

As for `Cc1cc(C(=C2C=CC(=Nc3ccc(S(=O)(=O)O)cc3)C=C2)c2ccc(Nc3ccc(S(=O)(=O)O)cc3)cc2)cc(S(=O)(=O)O)c1N`, the AC50 was 29.4 µM (active).

For the compound `Cc1cc(C(C)(C)C)c(O)c(C(C)(C)C)c1`, the AC50 is 2.84 µM (active).

On to `COc1cc([N+](=O)[O-])ccc1N`, for which the compound was called inactive.

On to `C[C@]12CC[C@@H]3c4ccc(O)cc4CC[C@H]3[C@@H]1C[C@@H](O)[C@@H]2O`, for which the AC50 was 11.9 µM (active).

Tested on in a further experiment: not listed separately
Kind of experiment: STM_H9_OrnCyssISnorm_ratio: Stemina devTOX quickPredict H9 human embryonic stem cell (hESC)-based Assay for Ornithine (ORN):Cystine (CYSS) Ratio (AID 2283714; active means hit-call score of the fitted dose curve at least 0.9, where 1 is the maximum). The essentials:
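UPLC-HRMS of spent media: ORN/CYSS ratio of internal-standard-normalized percentages, DMSO (0.1%) baseline. Pluripotent H9 hESCs, 72h exposure, daily re-dosing with fresh media; last 24h media collected.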
As for `CC(C)(C)c1ccc(O)c(O)c1`, the AC50 is 76.2 µM (active).

Take `Oc1c(Cl)cc(Cl)cc1Sc1cc(Cl)cc(Cl)c1O`: the outcome was inactive.

Take `Cn1sccc1=O`: the AC50 was 10.8 µM (active).

Regarding `CC1=CC(=O)c2ccccc2C1=O`, the AC50 was 11.8 µM (active).

For the compound `C=Cc1ccc(O)c(OC)c1`, the AC50 is 81 µM (active).

Read-out in another experiment: not listed separately
As to the kind of experiment: CEETOX_H295R_MTT_cell_viability: Viability Assessment in the CeeTox HT-H295R MTT Assay (AID 2283718).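 On AC50: curve fitted both ways so AC50 may mark viability loss or gain.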 The procedure, abridged: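 Human H295R adrenal cells, prestimulated 48 h with 10 uM forskolin, were exposed 48 h to chemicals in 0.1% DMSO. Viability was measured in the same wells by MTT (0.5 mg/ml, 4 h, 37 C), absorbance 570/650 nm, as percent of controls.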
As to `Oc1cc2ccccc2cc1O`, the outcome was inactive.

For the compound `CC(C)(C)c1ccc(O)c(O)c1`, the compound was classed as inactive.

With `C/C=C/C(=O)C1=C(C)CCCC1(C)C`, the outcome was inactive.

With `CC(C)CCOCCC(C)C`, the compound was classed as inactive.

For the compound `CC(C)(c1ccc(Oc2ccc(N)cc2)cc1)c1ccc(Oc2ccc(N)cc2)cc1`, the result was inactive.

With `CCCCCC(C)OC(=O)COc1ccc(Cl)c2cccnc12` (centres undefined), the compound was called inactive.

Turning to `CCCCCc1ccc(O)cc1`, the result was inactive.

On to `Clc1ccc(Nc2nnc(Cc3ccncc3)c3ccccc23)cc1`, for which the compound was called inactive.

On to `c1cc[nH]c1`, for which the result was inactive.

Turning to `COc1cccc(O)c1`, the outcome was inactive.

Consider `COc1cc([N+](=O)[O-])ccc1N`, for which the outcome was inactive.

Take `Cc1cccc2c1ccc1ccccc12`: the outcome was inactive.

Turning to `O=C(NCc1ncc(C(F)(F)F)cc1Cl)c1c(Cl)cccc1Cl`, the compound was called inactive.

Consider `C[C@]12CC[C@@H]3c4ccc(O)cc4CC[C@H]3[C@@H]1C[C@@H](O)[C@@H]2O`, for which the AC50 was 91.7 µM (active).
